Assay results taken from PubChem BioAssay (Tox21).
Values joined by “and” are separate entries in the source; they are usually repeats but may differ in a detail not shown here. Equal values may be shown once. Results filed as inconclusive are left out. Where a call stands in place of a potency, no number is given. The source holds several records for some structures; these can differ, active in one and inactive in another. Active and inactive are the calls of the source. Unless noted, calls follow the shape of the dose curve; as a rule, active = well fitted curve in the direction sought with a large enough effect in the repeat runs; inconclusive = weak or mixed curves; inactive = no such curve, though single readings can be large; an effect the other way counts as inactive or inconclusive.

Assays:
[1] = qHTS assay to identify small molecule agonists of the hypoxia (HIF-1) signaling pathway - cell viability counter screen (AID 1224844; calls by dose curve; also: nearly all actives have a fitted effect of over 50% in size; also: potency is read from the fitted curve at half-maximal effect)
Method in brief: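 Cytotoxicity measured by CellTiter-Glo ATP luminescence in the wells also read for beta-lactamase signal. Cells were HRE-bla ME-180 (2,000/well, 0.5% dialyzed FBS), exposed to compounds for 17 h at 37C.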

[2] = qHTS assay to identify small molecule agonists of H2AX (AID 1224845; active = well fitted activation curve with a large enough effect in the signal ratio in the repeat runs, not every such curve was filed as active; the % refers to the signal ratio)
Method in brief: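 Phospho-H2AX Ser139 measured by HTRF (ex 320 nm; em 665 and 620 nm) after 24 hr antibody incubation. Compounds, 15 concentrations, 0.76% DMSO, were applied to CHO-K1 cells for 3hr at 37C before lysis.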

[3] = qHTS assay to identify small molecule agonists of the hypoxia (HIF-1) signaling pathway (AID 1224846; active = well fitted activation curve with a large enough effect in the signal ratio in the repeat runs, not every such curve was filed as active; the % refers to the signal ratio)
Method in brief: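 Compounds added to ME-180 cells carrying hypoxia-response-element beta-lactamase reporter (0.5% dialyzed FBS, 5 h preplating), 17 h at 37C; agonist activity detected by CCF4-AM B/G FRET read-out.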

[4] = qHTS assay to identify small molecule agonists of H2AX - cell viability counter screen (AID 1224847; calls by dose curve; also: nearly all actives have a fitted effect of over 30% in size; also: potency is read from the fitted curve at half-maximal effect)
Method in brief: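 Read-out: CellTiter-Glo luminescence, 30 min RT. Cells: wild-type CHO-K1, 1000/well, 10% FBS, plated overnight at 37C. Treatment: 15 concentrations, 3 hr, 37C, 0.76% DMSO.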

[5] = qHTS assay to identify small molecule antagonists of the estrogen related receptor (ERR) signaling pathway from Tox21 library (AID 1224848); also: nearly all actives have a fitted effect of over 50% in size
Method in brief: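 ERR cell line, 2,000 cells/well. 6 h settle, then compound (DMSO) added; 18 h at 37 C; ONE-Glo luminescence after 30 min RT.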

[6] = qHTS RealTime-Glo MT Cell Viability Assay in HepG2 cells - 24 hour (AID 1224867); also: nearly all actives have a fitted effect of over 50% in size
Method in brief: (§1)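 Cell number in HepG2 cultures estimated from NanoLuc luminescence generated by metabolic reduction of a prosubstrate by living cells. The homogeneous, nonlytic format allowed repeated reads at 0, 8, 16, 24, 32 and 40 h of compound exposure.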

[7] = qHTS RealTime-Glo MT Cell Viability Assay in HEK293 cells - 32 hour (AID 1224868); also: nearly all actives have a fitted effect of over 50% in size; also: potency is read from the fitted curve at half-maximal effect
Method in brief: (§2)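 Homogeneous bioluminescent viability format in HEK293 cells (600 cells/well). Following 5 h at 37 C/5% CO2, 23 nL compound was pintooled; the signal was measured repeatedly during 40 h incubation.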

[8] = A CellTox Green Cytotoxicity Assay to monitor cytotoxicity in HEK293 cells - 0 hour (AID 1224869); also: nearly all actives have a fitted effect of over 50% in size
Method in brief: (§3)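 Fluorescence from a DNA-binding dye excluded by viable cells was measured repeatedly in the same HEK293 wells (600 cells/well) during continuous compound exposure at 37 C. Each assay gives one read point: 0, 8, 16, 24, 32 or 40 h.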

[9] = qHTS RealTime-Glo MT Cell Viability Assay in HepG2 cells - 40 hour (AID 1224870); also: nearly all actives have a fitted effect of over 50% in size
Method in brief: (§4)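 Real-time viability: cells seeded at 600 per well together with NanoLuc and cell-permeant prosubstrate, compounds added after 5 h incubation. Luminescence tracked at 0, 8, 16, 24, 32 and 40 h of exposure.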

[10] = A CellTox Green Cytotoxicity Assay to monitor cytotoxicity in HEK293 cells - 40 hour (AID 1224871); also: nearly all actives have a fitted effect of over 45% in size
Method in brief: as §3

[11] = qHTS RealTime-Glo MT Cell Viability Assay in HEK293 cells - 16 hour (AID 1224872); also: nearly all actives have a fitted effect of over 50% in size; also: potency is read from the fitted curve at half-maximal effect
Method in brief: as §2

[12] = qHTS RealTime-Glo MT Cell Viability Assay in HepG2 cells - 8 hour (AID 1224873); also: nearly all actives have a fitted effect of over 55% in size
Method in brief: as §4

[13] = A CellTox Green Cytotoxicity Assay to monitor cytotoxicity in HEK293 cells - 24 hour (AID 1224875); also: nearly all actives have a fitted effect of over 45% in size
Method in brief: as §3

[14] = A CellTox Green Cytotoxicity Assay to monitor cytotoxicity in HepG2 cells - 16 hour (AID 1224876); also: nearly all actives have a fitted effect of over 45% in size
Method in brief: (§5)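 Real-time cytotoxicity: fluorescence of a cell-impermeant cyanine dye binding DNA of dead HepG2 cells, measured repeatedly (0–40 h) during compound exposure at 37 C. Cells seeded 600/well with reagent, dosed after 5 h.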

[15] = qHTS RealTime-Glo MT Cell Viability Assay in HepG2 cells - 32 hour (AID 1224877); also: nearly all actives have a fitted effect of over 55% in size
Method in brief: as §1

[16] = A CellTox Green Cytotoxicity Assay to monitor cytotoxicity in HepG2 cells - 24 hour (AID 1224878); also: nearly all actives have a fitted effect of over 45% in size; also: potency is read from the fitted curve at half-maximal effect
Method in brief: as §5

[17] = A CellTox Green Cytotoxicity Assay to monitor cytotoxicity in HepG2 cells - 40 hour (AID 1224879); also: nearly all actives have a fitted effect of over 40% in size; also: potency is read from the fitted curve at half-maximal effect
Method in brief: as §5

[18] = qHTS RealTime-Glo MT Cell Viability Assay in HEK293 cells - 0 hour (AID 1224880)
Method in brief: (§6)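 Luminescence, which tracks viable cell number through reduction of the prosubstrate to a NanoLuc substrate, was read over continuous 37 C culture. Cells (600/well) were premixed with reagent and rested 5 h before 23 nL of compound in DMSO was pinned.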

[19] = qHTS assay to identify small molecule agonists of the estrogen related receptor (ERR) signaling pathway from Tox21 library (AID 1224849; calls by dose curve; also: nearly all actives have a fitted effect of over 15% in size); conditions: ERR reporter cell line, ONE-Glo luciferase, 18 h
Method in brief: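 Luminescent agonist read-out (One-Glo, 30-minute room-temperature incubation) following 18-hour compound treatment at 37 C of the ERR cell line, which had been plated 6 hours before dosing.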

[20] = qHTS RealTime-Glo MT Cell Viability Assay in HEK293 cells - 40 hour (AID 1224874); conditions: RealTime-Glo luminescence; max response: stronger effect = lower value; also: nearly all actives have a fitted effect of over 50% in size
Method in brief: as §6

Compound: CCOP(=O)(OCC)OCC
- Potency [1]: inactive
- Potency [2]: inactive
- outcome [3]: inactive
- Potency [4]: inactive
- Potency [5]: inactive
- Potency [6]: inactive
- Potency [7]: inactive
- Potency [8]: inactive
- Potency [9]: inactive
- Potency [10]: inactive
- Potency [11]: inactive
- Potency [12]: inactive
- Potency [13]: inactive
- Potency [14]: inactive
- Potency [15]: inactive
- Potency [16]: inactive
- Potency [17]: inactive
- Potency [18]: inactive

Compound: COP(=S)(OC)Oc1ccc(S(=O)(=O)N(C)C)cc1
- Potency [1]: inactive
- Potency [2]: inactive
- outcome [3]: inactive
- Potency [4]: inactive
- Potency [5]: inactive
- activity change, positive = activation ([19]; at 42.5 µM (top of the series)): -5.44% (inactive)
- activity change, positive = activation ([19]; at 92.4 µM (top of the series)): -12.4% (inactive)
- Potency [6]: inactive
- Potency [7]: inactive
- Potency [8]: inactive
- Potency [9]: inactive
- Potency [11]: inactive
- Potency [12]: inactive
- Potency [13]: inactive
- Potency [14]: inactive
- Potency [15]: inactive
- Potency [16]: inactive
- Potency [17]: inactive
- Potency [18]: inactive

Compound: [Cl-].[Cl-].[Cl-].[Fe+3]
- Potency [1]: inactive
- Potency [2]: inactive
- outcome [3]: inactive
- Potency [4]: inactive
- Potency [6]: inactive
- Potency [7]: inactive
- Potency [8]: inactive
- Potency [9]: inactive
- Potency [10]: inactive
- Potency [11]: inactive
- Potency [12]: inactive
- max response [20]: 0.374% (inactive)
- Potency [13]: inactive
- Potency [14]: inactive
- Potency [15]: inactive
- Potency [16]: inactive
- Potency [17]: inactive
- Potency [18]: inactive

Compound: N#CC(c1ccccc1)c1ccccc1
- Potency [1]: inactive
- Potency [2]: inactive
- outcome [3]: inactive
- Potency [4]: inactive
- Potency [5]: inactive
- Potency [6]: inactive
- Potency [7]: inactive
- Potency [8]: inactive
- Potency [9]: inactive
- Potency [12]: inactive
- Potency [13]: inactive
- Potency [14]: inactive
- Potency [15]: inactive
- Potency [16]: inactive
- Potency [17]: inactive
- Potency [18]: inactive

Compound: CC(C)Nc1nc(Cl)nc(NC(C)C)n1
- Potency [1]: inactive
- Potency [2]: inactive
- outcome [3]: inactive
- Potency [4]: inactive
- Potency [5]: inactive
- activity change, positive = activation ([19]; at 92.4 µM (top of the series)): 1.71% (inactive) and -9.11% (inactive)
- Potency [6]: inactive
- Potency [7]: inactive
- Potency [8]: inactive
- Potency [9]: inactive
- Potency [11]: inactive
- Potency [12]: inactive
- max response [20]: -12.4% (inactive) and -17.3% (inactive)
- Potency [13]: inactive
- Potency [14]: inactive
- Potency [15]: inactive
- Potency [16]: inactive
- Potency [17]: inactive
- Potency [18]: inactive

Compound: C=CC(Cl)CCl (configuration not stated)
- Potency [1]: inactive
- Potency [2]: inactive
- outcome [3]: inactive
- Potency [4]: inactive
- Potency [6]: inactive
- Potency [7]: inactive
- Potency [8]: inactive
- Potency [9]: inactive
- Potency [10]: inactive
- Potency [11]: inactive
- Potency [12]: inactive
- max response [20]: 19.1% (inactive) and 0.374% (inactive)
- Potency [13]: inactive
- Potency [14]: inactive
- Potency [15]: inactive
- Potency [16]: inactive
- Potency [17]: inactive
- Potency [18]: inactive

Compound: Cc1ccc(N=CN(C)C=Nc2ccc(C)cc2C)c(C)c1
- Potency [1]: 43.8 µM (active) and 30.9 µM (active) and inactive
- Potency [2]: inactive
- outcome [3]: inactive
- Potency [4]: 101 µM (active) and inactive
- Potency [6]: inactive
- Potency [7]: 43.8 µM (active) and 43.6 µM (active) and inactive
- Potency [8]: inactive
- Potency [9]: inactive
- Potency [10]: inactive
- Potency [11]: 43.8 µM (active) and 38.9 µM (active) and inactive
- Potency [12]: inactive
- Potency [13]: inactive
- Potency [14]: inactive
- Potency [15]: inactive
- Potency [16]: 43.6 µM (active) and inactive
- Potency [17]: 43.6 µM (active) and inactive
- Potency [18]: inactive

Compound: Clc1cccc(Cl)c1
- Potency [1]: inactive
- Potency [2]: inactive
- outcome [3]: inactive
- Potency [4]: inactive
- Potency [5]: inactive
- Potency [6]: inactive
- Potency [7]: inactive
- Potency [8]: inactive
- Potency [9]: inactive
- Potency [12]: inactive
- Potency [13]: inactive
- Potency [14]: inactive
- Potency [15]: inactive
- Potency [16]: inactive
- Potency [17]: inactive
- Potency [18]: inactive

Compound: Brc1ccc(Br)cc1
- Potency [1]: inactive
- Potency [2]: inactive
- outcome [3]: inactive
- Potency [4]: inactive
- Potency [5]: inactive
- activity change, positive = activation ([19]; at 92.4 µM (top of the series)): 7.62% (inactive) and 5.83% (inactive)
- Potency [6]: inactive
- Potency [7]: inactive
- Potency [8]: inactive
- Potency [9]: inactive
- Potency [11]: inactive
- Potency [12]: inactive
- Potency [13]: inactive
- Potency [14]: inactive
- Potency [15]: inactive
- Potency [16]: inactive
- Potency [17]: inactive
- Potency [18]: inactive

Compound: Cc1cccc(N=Nc2ccc(N(C)C)cc2)c1
- Potency [1]: inactive
- Potency [2]: inactive
- outcome [3]: inactive
- Potency [4]: 101 µM (active)
- Potency [5]: inactive
- Potency [6]: inactive
- Potency [8]: inactive
- Potency [9]: inactive
- Potency [13]: inactive
- Potency [14]: inactive
- Potency [15]: inactive
- Potency [16]: inactive
- Potency [17]: inactive
- Potency [18]: inactive

Compound: CC1(C)Cc2cccc(O)c2O1
- Potency [1]: inactive
- Potency [2]: inactive
- outcome [3]: inactive
- Potency [4]: inactive
- Potency [6]: inactive
- Potency [7]: inactive
- Potency [8]: inactive
- Potency [9]: inactive
- Potency [10]: inactive
- Potency [12]: inactive
- max response [20]: 1.32% (inactive) and -0.986% (inactive)
- Potency [13]: inactive
- Potency [14]: inactive
- Potency [15]: inactive
- Potency [16]: inactive
- Potency [17]: inactive
- Potency [18]: inactive

Compound: Clc1ccc(C(Cl)(Cl)Cl)cc1
- Potency [1]: inactive
- Potency [2]: inactive
- outcome [3]: inactive
- Potency [4]: inactive
- Potency [5]: inactive
- activity change, positive = activation ([19]; at 92.4 µM (top of the series)): -5.48% (inactive) and 0.497% (inactive)
- Potency [6]: inactive
- Potency [7]: inactive
- Potency [8]: inactive
- Potency [9]: inactive
- Potency [11]: inactive
- Potency [12]: inactive
- max response [20]: -12.2% (inactive) and -12.9% (inactive)
- Potency [13]: inactive
- Potency [14]: inactive
- Potency [15]: inactive
- Potency [16]: inactive
- Potency [17]: inactive
- Potency [18]: inactive

Compound: ClC(Cl)(Cl)c1ccccc1
- Potency [1]: inactive
- Potency [2]: inactive
- outcome [3]: inactive
- Potency [4]: inactive
- Potency [6]: inactive
- Potency [7]: inactive
- Potency [8]: inactive
- Potency [9]: inactive
- Potency [10]: inactive
- Potency [11]: inactive
- Potency [12]: inactive
- max response [20]: 8.54% (inactive) and -1.53% (inactive)
- Potency [13]: inactive
- Potency [14]: inactive
- Potency [15]: inactive
- Potency [16]: inactive
- Potency [17]: inactive
- Potency [18]: inactive
